VP16 counter: inhibits Gal4-VP16 luciferase reporter, ROR gamma counter-screen | Drosophila S2 Gal4-VP16 UAS-luciferase, luminescence, 20 h | Potency, µM (highest dose often 53.6 µM), inactives show top-dose activity, negative = inhibition, actives largely listed as inhibitors | hit rate 3.5% among 310,000 | AID 2546;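 also: Gal4-VP16 expression switched on by copper sulfate through the metallothionein promoter; nearly all actives have a fitted effect of over 50% in size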
TDP1 inh: blocks human tyrosyl-DNA phosphodiesterase 1. Q9NUW8. recombinant TDP1, AlphaScreen DNA substrate cleavage. Potency, µM (titrated, usually from 130 µM), without a hit: at the highest dose activity change, negative = inhibition, hits mostly inhibitors. hit rate 0.28% among 350,000. AID 485290; also: nearly all actives have a fitted effect of over 40% in size
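Recombinant human Tdp1 (E. coli-expressed, 1 nM final) preincubated with compounds 15 min at room temperature, then 5'-biotin/3'-phosphotyrosine-FITC DNA substrate (15 nM final) added for 5 min. AlphaScreen beads (10 ug/ml final) added 10 min; cleavage lowers signal.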
DT40 TDP1 CPT: growth inhibition of DT40 Tdp1-/-;hTDP1 cells with camptothecin (screen for TDP1 inhibitors); chicken DT40 Tdp1-/-;hTDP1 cells + 20 nM CPT, ATP luminescence, 48 h; Potency, µM (series often up to 46.2 µM), for the others: at the highest dose activity change, negative = growth inhibition, hits mostly inhibitors; hit rate 12% among 420,000; AID 686979; also: nearly all actives have a fitted effect of over 55% in size
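Chicken DT40 Tdp1-/- cells complemented with human TDP1, 400 cells/well, exposed to compounds plus 20 nM camptothecin for at least 48 h at 37 C; viability read as ATP content by CellTiter-Glo luminescence.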
RORgamma inh: inhibitors of mouse ROR gamma transcriptional activity | P51450 | Drosophila S2 Gal4-RORgamma UAS-luciferase reporter, 20 h | Potency, µM (titrated, usually from 53.6 µM), inactives show at the highest dose activity change, negative = inhibition, most hits filed as inhibitors | hit rate 5.4% among 310,000 | AID 2551; also: nearly all actives have a fitted effect of over 60% in size
Target sequence (P51450 whole entry, looked up, the tested form may be a part): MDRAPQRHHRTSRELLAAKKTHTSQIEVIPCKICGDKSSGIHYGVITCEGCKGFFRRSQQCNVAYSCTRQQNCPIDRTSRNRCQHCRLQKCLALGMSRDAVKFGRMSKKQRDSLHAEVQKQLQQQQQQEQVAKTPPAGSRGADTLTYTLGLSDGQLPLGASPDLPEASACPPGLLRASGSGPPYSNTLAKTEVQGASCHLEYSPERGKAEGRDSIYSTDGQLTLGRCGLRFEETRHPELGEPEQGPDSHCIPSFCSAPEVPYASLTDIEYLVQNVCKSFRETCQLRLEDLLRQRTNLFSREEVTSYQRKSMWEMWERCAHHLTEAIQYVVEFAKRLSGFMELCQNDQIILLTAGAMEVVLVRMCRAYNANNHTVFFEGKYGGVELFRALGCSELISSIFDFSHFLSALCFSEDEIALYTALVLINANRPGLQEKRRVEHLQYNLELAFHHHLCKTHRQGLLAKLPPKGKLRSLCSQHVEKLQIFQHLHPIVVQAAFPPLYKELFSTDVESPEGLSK
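Read-out: Photinus luciferase luminescence; inhibitors lower reporter signal. Insect Schneider cells with Gal4-ROR gamma fusion under metallothionein promoter, UAS reporter; 700 uM final copper sulfate induction, 20 hr, ambient temperature.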
TDP1 cell noCPT: qHTS for Inhibitors of human tyrosyl-DNA phosphodiesterase 1 (TDP1): qHTS in cells in absence of CPT. DT40 Tdp1-/- hTDP1 cells, no CPT, ATP luminescence, 48 h. Potency, µM (titrated, usually from 46.2 µM), for the others: at the top dose activity change, negative = growth inhibition, most hits filed as inhibitors. hit rate 15% among 420,000; also: nearly all actives have a fitted effect of over 55% in size
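Cells were dispensed at 400 per well, compounds added by pin tool, plates incubated ≥48 hr at 37 °C, then CellTiter-Glo added for 30 min at room temperature before luminescence reading. Line: DT40 Tdp1-/- complemented with hTDP1; camptothecin omitted.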
The depositor's hits bear a star; ? = inconclusive; · = no result shown; [ ] = another dose, or the depositor's remark. Compounds with a hit are over-represented: about 19% of the library has one in this group of screens. Calls follow the shape of the dose curve; as a rule, active = well fitted curve in the direction sought with a large enough effect; inconclusive = small, poorly fitted or top-dose-only effect, or another doubt; inactive = no such curve, though single readings can be large; an effect the other way counts as inactive or inconclusive. % is scaled to controls: 0 for no effect and ±100 for the full control effect; potency is read from the fitted curve at half-maximal effect.

SMILES | VP16 counter | TDP1 inh | DT40 TDP1 CPT | RORgamma inh | TDP1 cell noCPT
CNc1ccc(C=C2C=CC=C2)cc1 | · | · | 11.2µM* | · | ?
COc1cc(/C=C/C(=O)OCC(=O)Nc2ccc(S(N)(=O)=O)cc2)ccc1O | -7.1% | -13.7% | -17.5% | 3.3% | 19.8%
CCn1c(/C=C2\C(=O)N(C(C)C)c3ccccc32)nc2ccccc2c1=O | -2.9% | 11.2% | ? | -11.1% | ?
Cc1ccc(CNC(=O)CN2C(=O)CC(c3ccc(C)c(C)c3)=Nc3ccccc32)cc1 | · | 8.4% | ? | · | ?
CCN1C(=O)CSC1=Nc1ccc(C(=O)O)cc1 | 10.3% | · | -8.2% | -8.6% | -22.4%
CN(C)c1ccc(C(=S)N2CCCCCC2)cc1 | -20.8% | 9.6% | ? | 20µM* | 16.4µM*
CSc1ccccc1NC(=O)CN(C)CC(=O)Nc1ccc(Cl)cc1F | ? | 2.7% | 23.1µM* | 11.2µM* | ?
COC(=O)/C=C1\S/C(=N/N=C/c2ccccc2)NC1=O | ? | 3.2% | -14.1% | ? | -26.1%
COc1ccc2sc(-c3ccc(S(C)(=O)=O)cc3)c(-c3ccc(SC)cc3)c2c1 | · | 0.0% | 25.9µM* | · | ?
Cc1ccc(CNC(=O)C2(C)CCN2C(=O)Cc2ccc(C(C)(C)C)cc2)cc1 (stereo not drawn) | · | · | 16.4µM* | · | 18.4µM*
CC(=O)[C@H]1CC[C@H]2[C@@H]3CCC4=CC(=O)CC[C@]4(C)[C@H]3[C@H](O)C[C@]12C | -7.2% | 5.8% | ? | -4.8% | 16.4µM*
CS(=O)(=O)c1ccc(C(=O)OCC(=O)Nc2cc(C(F)(F)F)ccc2Cl)cc1[N+](=O)[O-] | · | 1.1% | 11.2µM* | · | ?
CCCCn1nc(NC(=O)CC(C)C)c2cc3cc(OC)ccc3nc21 | -5.2% | · | -12.3% | -34.8% | -4.9%
O=C(CSc1nc(-c2ccccc2)cn1-c1ccccc1)Nc1ccccc1 | · | 10.3% | ? | · | ?
COc1ccc(NS(=O)(=O)c2ccc(N3CCCC3)c(NC(=S)Nc3cccc(C)c3C)c2)cc1 | ? | 5.7% | 11.6µM* | -5.0%[10 µM] | 9.2µM*
c1cc2c(cc1C1=Nn3c(nnc3C3CCCCC3)SC1)OCO2 | -3.9% | 9.5% | 18.4µM* | 1.9% | 13µM*
COC/C=C/C1=CC2=CC(=O)C(C)(OC(=O)c3cnc4ccccc4n3)C(=O)C2=CN1Cc1ccc(OC)cc1 (stereo not drawn) | -1.0% | 8.0%[12.3 µM] | 23.1µM* | 3.0% | ?
CCCCC[C@H]1CN(CCc2ccccc2)C(=O)[C@@H]1CC(=O)NCc1ccc(OC)cc1 | 1.6% | · | ? | 42.8% | 18.4µM*
CCOc1ccc(CCNC(=O)C2CCCN(S(=O)(=O)N3CCOCC3)C2)cc1OCC (stereo not drawn) | -10.4% | · | -6.6% | -6.6% | -2.5%
CC(C)CCn1c(=O)c2sccc2n2c(CCCC(=O)NCCc3ccccc3)nnc12 | · | 2.6% | 14.6µM* | · | 14.6µM*
COc1ccc(-c2nc3scc(CCNS(=O)(=O)c4ccc5c(c4)OCCO5)n3n2)cc1OC | · | 5.2% | ? | · | 20.6µM*
CCN(CCCNC(=O)c1cc(Nc2ccc(OC)cc2OC)nc2ccccc12)c1cccc(C)c1 | · | 7.0% | 20.6µM* | · | 14.6µM*
COc1ccc(-n2nc(C(=O)NCC(=O)Nc3cc(OC)c(OC)c(OC)c3)c3ccccc3c2=O)cc1Cl | -29.2% | -1.3% | ? | ? | 1.64µM*
Cc1nc2c(-c3ccc(F)cc3)c(C)nn2c(C)c1CCC(=O)N1CCN(c2ccc(F)cc2)CC1 | -0.1% | 5.8% | 18.4µM* | 24.9% | 18.4µM*
O=C(NCc1ccc(F)cc1)c1ccc(Cl)c(NC2=NC3CS(=O)(=O)CC3S2)c1 (stereo not drawn) | 3.4% | · | -1.7% | 9.9% | -0.2%
SMILES | VP16 counter | TDP1 inh | DT40 TDP1 CPT | RORgamma inh | TDP1 cell noCPT
CCCCCc1ccc(-c2ccc(OC)cc2)nc1 | 6.1% | -2.8% | 0.5% | -20.1% | -25.0%
COc1ccc(OC)c(-c2nc(C(=O)NCCCN3CCOCC3)cc3c2[nH]c2ccccc23)c1 | 3.6% | · | 16.4µM* | -17.2% | 23.1µM*
Cc1cccc(C)c1OCC(=O)N(Cc1ccco1)C1CCS(=O)(=O)C1 (stereo not drawn) | 4.3% | · | -10.3% | -4.4% | -7.7%
O=C(COC(=O)c1ccc([N+](=O)[O-])o1)NCc1ccc2c(c1)OCO2 | · | -12.1% | -25.7% | · | 13.7%
CCC(=O)Nc1c(-c2ccc(OC)cc2)c(=O)c2ccccc2n1C | -3.7% | -2.1% | -0.2% | ? | 4.9%
Cc1nc2sc(C(c3cccs3)N3CCC4(CC3)OCCO4)c(O)n2n1 (stereo not drawn) | -5.6% | 5.0% | 3.6% | -9.8% | 5.2%
COc1ccc(CNC(=O)C(C)OC(=O)CCN2C(=O)C3CC=CCC3C2=O)cc1 (stereo not drawn) | · | -3.8% | 2.8% | · | -2.5%
COCc1c(C(=O)NC2CCCCC2)sc2cccc(F)c12 | · | -1.2%[56.1 µM] | ? | · | ?
COc1ccc(Cn2nnnc2C(c2ccc(F)cc2)N2CCN(C3CCCC3)CC2)cc1 (stereo not drawn) | 0.9% | 4.2% | ? | ? | ?
COc1ccc(Cn2c(=O)[nH]c3cc(C(=O)N4CCN(c5ccccc5)CC4)ccc3c2=O)cc1 | 0.4% | 11.9% | -8.5% | 0.0% | ?
CCN(CC)CCNC(=O)c1ccc(NC(=O)c2cccc(S(=O)(=O)Nc3ccc(C)cc3)c2)cc1 | 15.8µM* | 5.3% | ? | -105.0% | ?
CN(Cc1ccc(OC(F)F)cc1)C(=O)c1ccc(S(=O)(=O)N(C)c2ccccc2)cc1 | · | -0.3% | ? | · | -13.9%
Cn1c(=O)oc2cc(S(=O)(=O)N3CCN(c4ccccc4F)CC3)ccc21 | 0.5% | 2.8% | 0.4% | 7.8% | -6.8%
CCCCN(C)C(=O)Cn1ncc2c([nH]c3ccc(C)cc32)c1=O | · | -1.1% | ? | · | ?
COc1ccc(C(=O)Nc2ccc(Nc3ccccc3)cc2)cc1OC | 0.5% | · | -4.7% | 20.2%[1.91 µM] | 12.3%
O=C(CCn1c(=O)oc2ccccc21)NCCC1=CCCCC1 | 4.9% | 1.3% | -24.3% | 0.5% | ?
COc1ccc(S(=O)(=O)N2CCCC2CNC(=O)C(=O)NCCc2ccccc2)cc1 (stereo not drawn) | · | -3.5% | 7.31µM* | · | 7.31µM*
COC1=CC(=O)C=C(OC)C1(O)CC(C)=O | · | · | 4.11µM* | · | 3.66µM*
CCCOC(=O)c1ccc(NC(=O)CN(C)Cc2cccs2)cc1 | -11.6% | 1.7%[0.0935 µM] | -24.9% | 1.6% | ?
O=C(NNC(=O)c1ccccc1O)c1cc2ccccc2o1 | · | · | ? | · | 23.1µM*
CCCCC(CC)CNC(=O)CCCc1nnc2n(CCC)c(=O)c3sccc3n12 (stereo not drawn) | · | 0.0% | 20.6µM* | · | 23.1µM*
O=C(O)C1CCCCC1C(=O)Nc1ccccn1 (stereo not drawn) | -2.3% | 2.2% | 0.5% | -18.0% | 0.7%

Screens as filed in PubChem.
